Measured values taken from the supplement of paper PMC12808144.
Unmarked numbers belong to inactive results.

How the values were obtained:
Mel-DCC-11 = assay: cell viability relative to DMSO control (fraction of DMSO control); higher = less cytotoxic, active = 0.5 or less; settings: 1 µM; 120 h
How it was run: (§1)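 Three cell types were screened against 315 approved anti-cancer drugs from TargetMol, acoustically pre-spotted in 384-well plates at 1 µM in duplicate over 120 h: NHEM-hTERT immortalized melanocytes (2500/well), patient-derived Mel-DCC-11 and its resistant subline Mel-DCC-11-R (both 1500/well), all in 40 µl per well. The subline was tested alone and with 8 µM of its selecting drug. Viability, measured by luminescence, was normalised to vehicle controls and averaged across duplicates, with ATPlite 1step as the readout.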

NHEM-hTERT = assay: as above; settings: 1 µM; 120 h
How it was run: as §1

Mel-DCC-11-R = assay: cell viability relative to DMSO control (fraction of DMSO control); higher = less cytotoxic, active = 0.8 or less; settings: 1 µM, 120 h
How it was run: as §1

Compound | cell viability (Mel-DCC-11) | cell viability (NHEM-hTERT) | cell viability (Mel-DCC-11-R; vemurafenib co-treatment 0 µM) | cell viability (Mel-DCC-11-R; vemurafenib co-treatment 8 µM)
CN(C)N=Nc1[nH]cnc1C(N)=O [Dacarbazine] | 2.24 | 0.982 | 1.04 | 1.17
O=C(Nc1c(Cl)cncc1Cl)c1ccc(OC(F)F)c(OCC2CC2)c1 [Roflumilast] |  | 0.841 |  | 
O=c1[nH]c(=O)n([C@H]2C[C@H](O)[C@@H](CO)O2)cc1F [Floxuridine] |  | 1.11 |  | 
CNC(=O)c1cc(Oc2ccc(NC(=O)Nc3ccc(Cl)c(C(F)(F)F)c3)cc2)ccn1.Cc1ccc(S(=O)(=O)O)cc1 [Sorafenib tosylate] | 1.35 | 0.904 | 1.02 | 1.1
Cc1ccc(-c2ncc(Cl)cc2-c2ccc(S(C)(=O)=O)cc2)cn1 [Etoricoxib] | 1.11 | 1.17 | 1.11 | 1.06
CCCCCCNC(=O)n1cc(F)c(=O)[nH]c1=O [Carmofur] | 1.58 | 1.17 | 1.12 | 1.06
O=C(CCCCCCNC(=O)c1cnc(N(c2ccccc2)c2ccccc2)nc1)NO [Rocilinostat] | 0.614 | 0.847 | 0.681 (active) | 0.644 (active)
CC1(C)[C@@H](O[C@H]2O[C@H](C(=O)O)[C@@H](O)[C@H](O)[C@H]2OC2O[C@H](C(=O)O)[C@@H](O)[C@H](O)[C@H]2O)CC[C@]2(C)[C@H]3C(=O)C=C4[C@@H]5C[C@@](C)(C(=O)O)CC[C@]5(C)CC[C@@]4(C)[C@]3(C)CC[C@@H]12 (stereo partly specified) [Glycyrrhizin] | 1.13 | 1.01 | 1.06 | 1.19
